# According to the supplement of paper PMC10849652:
# About 7,900 targets were measured; listed, in parts, are those with a hit and a random draw of the rest. About 0.6% of all pairs of compound and target were hits. Unmarked numbers belong to inactive results.
# Experiments:
# Assay in all cases: log2 fold change, soluble protein after heating vs DMSO (PISA); higher = thermal stabilisation; K562 cells, 10 uM, 30 min; active = over 0.2 and 3.5 SD of the protein, either way, in both replicates (recomputed)
# [1] = compound: C1=CC=C(C=C1)[C@H](COC2=CC3=C(C=C2)NC(=O)N3)NC(=O)C4=CC=CN(C4=O)CC5=CC(=C(C=C5)F)F
# Procedure, shortened: (§1)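 K562 cells (2×10^6 cells/mL) were treated with 10 μM compound for 30 min, and aliquots were heated for 3 min over 48°C-58°C. Pooled aliquots were extracted in PBS with 0.5% NP-40 at 4°C, and the supernatant after 21,000xg for 90 min was measured by TMTpro 16plex LC-MS/MS with channel sums equalised. Reported thermal stability, relative to control samples and from duplicates, is a log2 fold change.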
# [2] = compound: CC1=C(SC2=C1C(=N[C@H](C3=NN=C(N32)C)CC(=O)N)C4=CC=C(C=C4)Cl)C
# Procedure, shortened: as §1
# [3] = compound: CC1=C2C(=CC=C1)N=C(N(C2=O)C3=CC=CC=C3C)CN4C=NC5=C(N=CN=C54)N
# Procedure, shortened: as §1
# [4] = compound: Cc1sc2c(c1C)C(c1ccc(Cl)cc1)=N[C@@H](CC(=O)OC(C)(C)C)c1nnc(C)n1-2
# Procedure, shortened: as §1
# [5] = compound: c1ccc([C@@H]2C[C@H]2NC2CCNCC2)cc1
# Procedure, shortened: as §1
# Chain of UniProt P46527 (P46527 whole entry, looked up): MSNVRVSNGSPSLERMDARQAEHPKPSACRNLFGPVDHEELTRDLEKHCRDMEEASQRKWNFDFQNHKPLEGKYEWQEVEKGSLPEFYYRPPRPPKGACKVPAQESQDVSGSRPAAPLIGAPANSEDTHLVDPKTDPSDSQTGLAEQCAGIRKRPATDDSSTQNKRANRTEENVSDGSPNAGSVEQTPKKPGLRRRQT
# Chain of UniProt Q9BT78 (Q9BT78 whole entry, looked up): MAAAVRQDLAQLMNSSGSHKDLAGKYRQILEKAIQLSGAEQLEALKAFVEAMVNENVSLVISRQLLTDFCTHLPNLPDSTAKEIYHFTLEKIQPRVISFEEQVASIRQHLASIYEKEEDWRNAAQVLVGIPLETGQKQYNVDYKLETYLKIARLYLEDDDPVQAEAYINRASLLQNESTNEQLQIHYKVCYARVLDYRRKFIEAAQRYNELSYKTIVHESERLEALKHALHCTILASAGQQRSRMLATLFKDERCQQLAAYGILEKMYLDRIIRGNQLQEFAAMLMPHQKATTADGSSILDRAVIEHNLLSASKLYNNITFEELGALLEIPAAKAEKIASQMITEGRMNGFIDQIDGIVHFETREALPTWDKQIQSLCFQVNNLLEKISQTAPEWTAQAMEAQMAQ
# Chain of UniProt Q12873 (Q12873 whole entry, looked up): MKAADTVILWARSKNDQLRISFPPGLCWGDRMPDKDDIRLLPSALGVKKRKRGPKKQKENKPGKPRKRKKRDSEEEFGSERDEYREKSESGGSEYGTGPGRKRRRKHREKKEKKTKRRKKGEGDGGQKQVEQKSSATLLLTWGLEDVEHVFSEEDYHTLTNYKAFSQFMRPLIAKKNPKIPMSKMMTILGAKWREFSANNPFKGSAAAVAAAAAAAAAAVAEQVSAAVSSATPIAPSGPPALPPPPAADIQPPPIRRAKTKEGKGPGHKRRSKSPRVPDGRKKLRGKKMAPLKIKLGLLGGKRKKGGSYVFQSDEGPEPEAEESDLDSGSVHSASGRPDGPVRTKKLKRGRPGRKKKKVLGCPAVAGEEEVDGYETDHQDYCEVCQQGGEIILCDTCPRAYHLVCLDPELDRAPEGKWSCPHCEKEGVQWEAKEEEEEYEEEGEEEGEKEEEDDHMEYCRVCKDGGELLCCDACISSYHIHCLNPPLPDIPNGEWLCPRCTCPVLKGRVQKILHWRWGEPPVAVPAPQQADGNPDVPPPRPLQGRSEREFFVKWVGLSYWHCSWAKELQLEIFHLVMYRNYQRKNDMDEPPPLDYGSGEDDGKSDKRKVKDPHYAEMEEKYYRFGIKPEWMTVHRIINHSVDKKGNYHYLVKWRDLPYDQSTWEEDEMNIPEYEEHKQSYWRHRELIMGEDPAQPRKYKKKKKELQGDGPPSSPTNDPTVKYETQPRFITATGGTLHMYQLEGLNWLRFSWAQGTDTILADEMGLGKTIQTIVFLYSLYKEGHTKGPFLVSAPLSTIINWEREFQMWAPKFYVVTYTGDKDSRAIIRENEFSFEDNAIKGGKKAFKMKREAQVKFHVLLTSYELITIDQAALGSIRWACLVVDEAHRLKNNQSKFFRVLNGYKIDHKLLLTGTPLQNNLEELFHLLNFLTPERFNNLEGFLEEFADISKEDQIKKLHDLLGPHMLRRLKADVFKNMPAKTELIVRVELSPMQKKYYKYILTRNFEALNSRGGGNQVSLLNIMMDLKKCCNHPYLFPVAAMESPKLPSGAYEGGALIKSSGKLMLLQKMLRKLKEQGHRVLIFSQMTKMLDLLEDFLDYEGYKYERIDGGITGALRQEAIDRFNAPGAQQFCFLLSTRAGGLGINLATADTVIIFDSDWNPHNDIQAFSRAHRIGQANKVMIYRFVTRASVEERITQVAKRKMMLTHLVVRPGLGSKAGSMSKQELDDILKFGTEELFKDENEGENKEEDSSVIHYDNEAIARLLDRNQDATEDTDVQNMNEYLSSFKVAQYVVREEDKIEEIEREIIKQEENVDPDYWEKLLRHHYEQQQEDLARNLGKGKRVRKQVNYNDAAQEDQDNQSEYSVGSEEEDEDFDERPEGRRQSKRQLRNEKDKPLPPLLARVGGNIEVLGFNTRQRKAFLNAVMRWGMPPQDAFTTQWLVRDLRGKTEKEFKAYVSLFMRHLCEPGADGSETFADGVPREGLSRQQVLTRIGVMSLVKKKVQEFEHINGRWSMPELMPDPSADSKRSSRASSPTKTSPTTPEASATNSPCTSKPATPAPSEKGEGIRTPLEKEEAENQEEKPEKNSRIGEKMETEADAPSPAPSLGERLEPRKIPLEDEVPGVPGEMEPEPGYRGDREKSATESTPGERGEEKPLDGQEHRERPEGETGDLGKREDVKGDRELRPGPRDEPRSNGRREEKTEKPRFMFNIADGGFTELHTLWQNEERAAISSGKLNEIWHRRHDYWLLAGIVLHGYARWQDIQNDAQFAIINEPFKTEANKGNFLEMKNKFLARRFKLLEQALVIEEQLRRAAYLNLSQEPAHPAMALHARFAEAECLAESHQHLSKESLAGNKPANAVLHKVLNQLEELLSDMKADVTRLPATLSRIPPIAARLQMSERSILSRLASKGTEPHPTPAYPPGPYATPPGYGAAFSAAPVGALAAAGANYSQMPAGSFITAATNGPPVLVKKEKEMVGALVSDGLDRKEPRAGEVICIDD
# Chain of UniProt Q5T5Y3 (Q5T5Y3 whole entry, looked up): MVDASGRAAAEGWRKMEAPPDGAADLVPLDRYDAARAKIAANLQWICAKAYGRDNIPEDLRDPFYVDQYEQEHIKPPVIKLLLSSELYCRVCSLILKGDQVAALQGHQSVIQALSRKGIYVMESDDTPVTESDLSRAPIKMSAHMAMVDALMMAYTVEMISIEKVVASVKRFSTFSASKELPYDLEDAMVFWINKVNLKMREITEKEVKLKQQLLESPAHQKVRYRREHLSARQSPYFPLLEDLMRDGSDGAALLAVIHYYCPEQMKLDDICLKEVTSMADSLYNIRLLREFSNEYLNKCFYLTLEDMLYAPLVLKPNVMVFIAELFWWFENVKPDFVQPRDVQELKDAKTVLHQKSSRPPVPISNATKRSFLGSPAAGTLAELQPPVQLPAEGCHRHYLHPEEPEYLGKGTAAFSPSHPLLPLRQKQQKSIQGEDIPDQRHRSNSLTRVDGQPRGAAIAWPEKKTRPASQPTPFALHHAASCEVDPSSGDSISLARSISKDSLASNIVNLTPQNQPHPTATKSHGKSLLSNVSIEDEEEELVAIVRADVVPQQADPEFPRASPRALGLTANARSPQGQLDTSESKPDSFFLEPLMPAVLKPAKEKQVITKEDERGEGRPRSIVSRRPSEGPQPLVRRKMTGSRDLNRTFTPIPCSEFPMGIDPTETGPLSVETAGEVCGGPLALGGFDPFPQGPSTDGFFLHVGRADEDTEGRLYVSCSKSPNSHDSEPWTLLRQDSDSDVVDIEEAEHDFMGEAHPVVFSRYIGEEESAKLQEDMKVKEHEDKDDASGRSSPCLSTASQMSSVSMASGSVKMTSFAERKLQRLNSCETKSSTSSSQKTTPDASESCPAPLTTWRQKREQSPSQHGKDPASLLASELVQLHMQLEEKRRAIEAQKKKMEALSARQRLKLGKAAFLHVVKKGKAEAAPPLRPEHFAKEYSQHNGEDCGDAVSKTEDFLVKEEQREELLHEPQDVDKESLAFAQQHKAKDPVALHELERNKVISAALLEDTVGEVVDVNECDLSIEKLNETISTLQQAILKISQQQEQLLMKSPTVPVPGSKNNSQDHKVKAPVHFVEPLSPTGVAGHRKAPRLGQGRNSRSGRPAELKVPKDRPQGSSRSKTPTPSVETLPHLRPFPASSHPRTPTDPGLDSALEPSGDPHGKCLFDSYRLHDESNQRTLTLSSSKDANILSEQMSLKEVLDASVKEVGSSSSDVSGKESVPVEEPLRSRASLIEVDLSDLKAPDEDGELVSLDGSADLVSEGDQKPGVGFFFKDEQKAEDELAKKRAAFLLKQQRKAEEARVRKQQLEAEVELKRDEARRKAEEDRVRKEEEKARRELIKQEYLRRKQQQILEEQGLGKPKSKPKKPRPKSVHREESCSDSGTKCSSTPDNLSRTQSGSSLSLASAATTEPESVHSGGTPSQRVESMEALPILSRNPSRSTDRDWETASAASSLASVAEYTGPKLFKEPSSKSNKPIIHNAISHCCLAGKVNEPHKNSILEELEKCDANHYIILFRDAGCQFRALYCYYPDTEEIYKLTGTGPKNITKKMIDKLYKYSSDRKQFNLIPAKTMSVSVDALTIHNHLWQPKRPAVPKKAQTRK
# Chain of UniProt Q6P5X5 (Q6P5X5 whole entry, looked up): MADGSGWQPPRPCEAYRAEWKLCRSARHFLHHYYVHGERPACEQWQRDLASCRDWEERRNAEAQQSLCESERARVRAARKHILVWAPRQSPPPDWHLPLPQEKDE
# Chain of UniProt P83916 (P83916 whole entry, looked up): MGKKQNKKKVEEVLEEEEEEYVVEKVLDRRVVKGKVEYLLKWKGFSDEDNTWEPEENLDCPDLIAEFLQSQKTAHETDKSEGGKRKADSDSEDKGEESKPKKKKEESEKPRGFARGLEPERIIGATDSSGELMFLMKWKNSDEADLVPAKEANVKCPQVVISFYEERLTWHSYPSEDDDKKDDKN
# Chain of UniProt P10606 (P10606 whole entry, looked up): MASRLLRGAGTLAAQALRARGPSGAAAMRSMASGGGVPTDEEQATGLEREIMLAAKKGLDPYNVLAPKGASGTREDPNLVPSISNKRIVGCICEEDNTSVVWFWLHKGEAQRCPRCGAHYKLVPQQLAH
# Chain of UniProt P45973 (P45973 whole entry, looked up): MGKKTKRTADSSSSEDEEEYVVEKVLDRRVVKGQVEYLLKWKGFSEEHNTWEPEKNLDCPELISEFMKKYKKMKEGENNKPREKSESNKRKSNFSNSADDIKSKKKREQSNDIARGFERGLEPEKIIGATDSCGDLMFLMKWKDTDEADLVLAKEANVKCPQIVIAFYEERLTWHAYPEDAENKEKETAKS
# Chain of UniProt O15182 (O15182 whole entry, looked up): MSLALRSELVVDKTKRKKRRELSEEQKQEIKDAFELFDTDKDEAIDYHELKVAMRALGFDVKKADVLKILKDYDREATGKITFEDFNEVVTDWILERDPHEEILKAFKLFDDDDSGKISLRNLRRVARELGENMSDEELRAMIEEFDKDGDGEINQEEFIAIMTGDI
Target,log2 fold change [1],log2 fold change [2],log2 fold change [3],log2 fold change [4],log2 fold change [5]
CFAP36 isoform 2 (UniProt Q96G28),-0.042,0.01,0.383 (active),-0.009,-0.158
CDC37L1 (UniProt Q7L3B6),-0.009,0.026,0.087,0.337,0.02
CRKL (UniProt P46109),0.01,0.041,0.032,0.016,-0.002
CBX5 (UniProt P45973),-0.001,0.029,0.05,0.016,0.008
CORO2A (UniProt Q92828),-0.057,-0.041,0.061,0.045,0.071
CBS (UniProt P35520),-0.029,0.07,0.016,-0.014,-0.026
CSNK2A1 (UniProt P68400),0.018,0.033,0.018,-0.008,0.02
CNOT4 isoform 9 (UniProt O95628),0.009,-0.09,0.147,-0.067,-0.055
CDK5RAP1 (UniProt Q96SZ6),0.056,0.029,0.149,0.028,-0.023
CALB1 (UniProt P05937),0.001,0.009,-0.045,-0.068,0.026
CCDC9 (UniProt Q9Y3X0),-0.019,-0.012,-0.118,0.091,0.041
CDK11B (UniProt P21127),-0.05,0.015,0.137,-0.01,0.059
CDK16 isoform 2 (UniProt Q00536),-0.009,0.026,0.043,-0.014,-0.074
CNOT7 (UniProt Q9UIV1),-0.024,-0.053,0.068,-0.032,0.002
CERT isoform 3 (UniProt Q9Y5P4),0.102,0.029,0.066,0.14,-0.028
CAD (UniProt P27708),-0.115,0.048,-0.019,-0.005,-0.033
COX5B (UniProt P10606),0.015,0.104,-0.006,-0.126,-0.099
CAMK2G isoform 6 (UniProt Q13555),-0.017,0.054,0.044,0.096,-0.021
CCDC59 (UniProt Q9P031),0.012,-0.177,-0.214,0.165,0.052
CDC25B isoform 4 (UniProt P30305),0.107,0.009,0.101,–,-0.024
CNDP2 (UniProt Q96KP4),-0.006,0.039,0.023,0.009,-0.041
CEP128 (UniProt Q6ZU80),-0.039,0.099,0.216,0.104,0.041
CCDC167 (UniProt Q9P0B6),0.153,-0.037,–,-0.124,0.073
CLCN3 isoform 2 (UniProt P51790),0.044,-0.006,-0.014,-0.021,0.013
C22orf39 (UniProt Q6P5X5),0.126,0.145,–,-0.06,-0.037
CHEK1 (UniProt O14757),0.006,0.065,0.087,0.025,0.01
C4A (UniProt P0C0L4),-0.158,-0.067,0.127,-0.101,-0.01

Target,log2 fold change [1],log2 fold change [2],log2 fold change [3],log2 fold change [4],log2 fold change [5]
CDK4 (UniProt P11802),0.012,0.128,0.119,–,-0.165
CPT2 (UniProt P23786),-0.402,0.19,0.155,-0.017,-0.026
CNOT1 (UniProt A5YKK6),-0.02,0.021,0.031,-0.017,-0.021
CDK8 (UniProt P49336),0,-0.043,0.018,0.035,-0.129
CTBS (UniProt Q01459),0.082,-0.002,0.014,-0.019,-0.006
COPS4 (UniProt Q9BT78),0.04,0.023,0.016,-0.01,-0.011
CDKN1B (UniProt P46527),-0.009,-0.029,-0.036,–,-0.004
CCNC (UniProt P24863),-0.139,-0.172,0.01,–,-0.037
CLN8 (UniProt Q9UBY8),0.121,0.042,-0.067,0.043,-0.057
CKB (UniProt P12277),-0.1,0.01,0.038,-0.022,-0.118
CHAMP1 (UniProt Q96JM3),-0.073,0.044,0.022,-0.051,-0.006
CDK17 isoform 2 (UniProt Q00537),-0.095,-0.006,-0.049,–,-0.083
CCNH (UniProt P51946),0.02,-0.035,0.032,0.002,0.033
CDK12 (UniProt Q9NYV4),0.102,-0.425,-0.103,0.112,0.008
CRYM-AS1 (UniProt A6NIL9),-0.295,0.037,0.297,-0.201,-0.002
CASC3 (UniProt O15234),0.02,0.044,0.015,0.244,0.025
CCNDBP1 (UniProt O95273),0.023,-0.118,0.182,0.007,0.047
CBX1 (UniProt P83916),0.003,0.026,0.023,-0.003,0.031
CETN3 (UniProt O15182),0.019,-0.055,0.109,0.008,-0.014
CDK9 isoform 2 (UniProt P50750),-0.007,-0.03,0,0.089,0
C9orf72 (UniProt Q96LT7),0.02,0.009,0.085,-0.115,0.002
C9orf64 (UniProt Q5T6V5),-0.15,0.054,0.097,0.052,-0.066
CD81 (UniProt P60033),-0.083,-0.013,-0.035,0.03,0.109
CCZ1 (UniProt P86791),0.011,0.009,0.02,0.017,-0.024
CHD3 isoform 3 (UniProt Q12873),-0.104,0.038,0.069,-0.038,0.087
CAMSAP1 isoform 3 (UniProt Q5T5Y3),-0.06,0.083,0.221,0.016,0.02
CLCN7 (UniProt P51798),-0.018,0.024,-0.054,0.024,-0.032
